The record followed here is PubChem BioAssay (Tox21).

Records with an inconclusive call do not appear. A call without a number means that no potency is given here. Activity calls are given as the source filed them. Calls come from the whole dose curve; as a rule, active = well fitted cell-killing curve with a large enough effect in the repeat runs; inconclusive = weak or mixed curves; inactive = no such curve, though single readings can be large or run the other way.
Potency is the fitted concentration of half-maximal effect.

One experiment is described as follows: qHTS assay for identifying genotoxic compounds that show differential cytotoxicity against isogenic chicken DT40 cell lines with known DNA damage response pathways - Rad54/Ku70 mutant cell line (AID 743015). Note: nearly all actives have a fitted effect of over 60% in size. Particulars: DT40 Rad54/Ku70 mutant viability, CellTiter-Glo, 40 h; series mostly up to 66.8 µM.
Consider `CO[C@H]1C[C@@H]2CC[C@@H](C)[C@@](O)(O2)C(=O)C(=O)N2CCCC[C@H]2C(=O)O[C@H]([C@H](C)C[C@@H]2CC[C@@H](OCCO)[C@H](OC)C2)CC(=O)[C@H](C)/C=C(\C)[C@@H](O)[C@@H](OC)C(=O)[C@H](C)C[C@H](C)/C=C/C=C/C=C/1C`, for which the Potency is 16.8 nM (active).
On the same count and under the same terms, the value for `CC1CC(OC(=O)C(O)c2ccccc2)CC(C)(C)C1` (stereo unspecified) was 21100 nM (active); that for `Cc1cccc(C)c1NC(=O)NC1=CCCN1C` was “inactive”; that for `C[C@]12C=CC(=O)N[C@@H]1CC[C@@H]1[C@@H]2CC[C@]2(C)[C@@H](C(=O)Nc3cc(C(F)(F)F)ccc3C(F)(F)F)CC[C@@H]12` was 2660 nM (active).
On the same count and under the same terms, in the case of `O=c1oc2cc(O)ccc2s1` it was “inactive”.
Still for that read-out and setting: the value for `Cc1ccc(C2(O)CCN(CCCC(=O)c3ccc(F)cc3)CC2)cc1` was 10600 nM (active).
For `Cc1cc(C)c(NC(=O)C[C@H](CC(=O)O)c2cccc3ccccc23)c(C(=O)N2CCC3(CCCC3)CC2)c1`, the Potency entry is “inactive”.

The nature of a further experiment: qHTS assay to identify small molecule antagonists of the androgen receptor (AR) signaling pathway - cell viability counter screen (AID 743033; note: nearly all actives have a fitted effect of over 45% in size). The following applies: AR-bla HEK293 viability, CellTiter-Glo luminescence, 16 h; series mostly up to 58.5 µM. A general note: Quantitative high-throughput screening tests each substance at several concentrations.
On to `CCCCCCCCCCCCCCCCCCCCCCO`, for which the Potency entry is “inactive”.
In the case of `OC(CN1CCCCC1)c1cc(-c2ccccc2)on1` (stereo unspecified), the Potency entry was “inactive”.
For `CCCCCCCCCCCCCCCC(=O)OC[C@@H](NC(=O)C(Cl)Cl)[C@H](O)c1ccc([N+](=O)[O-])cc1`, the Potency entry is “inactive”.
Still for that read-out and setting: in the case of `CC[C@H]1NC(=O)[C@@H](NC(=O)c2ncccc2O)[C@@H](C)OC(=O)[C@H](c2ccccc2)NC(=O)[C@@H]2CC(=O)CCN2C(=O)[C@H](Cc2ccccc2)N(C)C(=O)[C@@H]2CCCN2C1=O` it was “inactive”; in that of `NC(=O)c1ccc[n+]([C@@H]2O[C@H](COP(=O)([O-])OP(=O)(O)OC[C@H]3O[C@@H](n4cnc5c(N)ncnc54)[C@H](O)[C@@H]3O)[C@@H](O)[C@H]2O)c1`, “inactive”.
On to `O=C(O)CN(CC(=O)O)CC1=CC2C(=CC1=O)Oc1cc(O)c(CN(CC(=O)O)CC(=O)O)cc1C21OC(=O)c2ccccc21` (stereo unspecified), for which the Potency entry was “inactive”.
With `CCCCCCCCCCCCCCCC(=O)OC[C@@H](O)[C@H]1OC[C@H](O)[C@H]1O`, the Potency entry is “inactive”.
On to `C=C1CC[C@H](O)CC1=C/C=C1\CCC[C@]2(C)[C@@H]([C@H](C)CC[C@@H](O)C(C)(C)O)CC[C@@H]12`, for which the Potency entry was “inactive”.
As for `CSc1nc2cc(Oc3cccc(Cl)c3Cl)c(Cl)cc2[nH]1`, the Potency entry was “inactive”.
Take `N#CC(c1ccc(Cl)cc1)c1c(Cl)cc(-n2ncc(=O)[nH]c2=O)cc1Cl` (stereo unspecified): the Potency result was “inactive”.
As for `CN(C)CCOc1ccccc1Cc1ccccc1` (tested in a mixture with another compound), the Potency entry is “inactive”.
In the case of `CN1CC(O)c2cc(N=NC(N)=O)c(O)cc21` (stereo unspecified), the Potency result was “inactive”.
Same read-out and setting: the value for `COC(=O)[C@H]1[C@H]2C[C@@H]3c4[nH]c5cc(OC)ccc5c4CCN3C[C@H]2C[C@H](OC)[C@@H]1OC` was “inactive”.
Regarding `Cc1ncc(COP(=O)(O)O)c(CN)c1O`, the Potency result is “inactive”.
Still for that read-out and setting: the value for `CNC(=O)c1c(I)c(C(=O)NCC(=O)Nc2c(I)c(C(=O)O)c(I)c(C(=O)NCCO)c2I)c(I)c(N(C)C(C)=O)c1I` was “inactive”.
Still for that read-out and setting: the value for `Nc1nc2c(c(=O)[nH]1)N(C=O)C(CNc1ccc(C(=O)N[C@@H](CCC(=O)O)C(=O)O)cc1)CN2` (stereo partly specified) was “inactive”; that for `CCc1ccc(S(=O)(=O)O)cc1` was “inactive”.
On the same count and under the same terms, in the case of `C[C@@H]1C[C@H]2[C@@H]3CCC4=CC(=O)C=C[C@]4(C)[C@@]3(F)[C@@H](O)C[C@]2(C)[C@@]1(O)C(=O)COC(=O)c1cccc(S(=O)(=O)O)c1` it was “inactive”; in that of `COc1ccc(C[C@H](C)NC[C@@H](O)c2ccc(O)c(NC=O)c2)cc1`, “inactive”.
On to `O=C(Nc1ccc(/C=C/c2ccc(NC(=O)c3cc(S(=O)(=O)O)c4cccnc4c3O)cc2S(=O)(=O)O)c(S(=O)(=O)O)c1)c1cc(S(=O)(=O)O)c2cccnc2c1O`, for which the Potency result was “inactive”.
On the same count and under the same terms, in the case of `OC[C@H]1O[C@@H](O[C@H]2[C@H](O)[C@@H](O)[C@H](O)O[C@@H]2CO)[C@H](O)[C@@H](O)[C@@H]1O` it was “inactive”; in that of `CC[C@]1(O)CC2CN(CCc3c([nH]c4ccccc34)[C@@](C(=O)OC)(c3cc4c(cc3OC)N(C)[C@H]3[C@@](O)(C(N)=O)[C@H](O)[C@]5(CC)C=CCN6CC[C@]43[C@@H]65)C2)C1` (stereo partly specified), “inactive”.
Same read-out and setting: in the case of `COc1ccc(C2NC(=S)N3C(c4ccc(OC)c(OC)c4)NC(=S)N23)cc1OC` (stereo unspecified) it was 239 nM (active); in that of `C[C@]12CCC(=O)C=C1CC[C@@H]1[C@@H]2[C@@H](O)C[C@@]2(C)[C@H]1CC[C@]2(O)C(=O)COP(=O)(O)O`, “inactive”; in that of `Cc1c(O)cc2c(c1C)O[C@](C)(CCC[C@H](C)CCC[C@H](C)CCCC(C)C)CC2`, “inactive”.
Consider `CC(=O)O[C@H]1CC[C@@]2(C)C(=CC[C@H]3[C@@H]4CC[C@H](C(C)=O)[C@@]4(C)CC[C@@H]32)C1`, for which the Potency entry is “inactive”.
The same measure, in the same setting: the value for `CC(/C=C/C=C(\C)C(=O)O[C@@H]1O[C@H](CO[C@@H]2O[C@H](CO)[C@@H](O)[C@H](O)[C@H]2O)[C@@H](O)[C@H](O)[C@H]1O)=C\C=C\C=C(C)\C=C\C=C(/C)C(=O)O[C@@H]1O[C@H](CO[C@@H]2O[C@H](CO)[C@@H](O)[C@H](O)[C@H]2O)[C@@H](O)[C@H](O)[C@H]1O` was “inactive”; that for `CC1(C)S[C@@H]2[C@H](NC(=O)[C@H](NC(=O)N3CCN(S(C)(=O)=O)C3=O)c3ccccc3)C(=O)N2[C@H]1C(=O)O` was “inactive”; that for `CN1c2c(nc(N)[nH]c2=O)NCC1CNc1ccc(C(=O)NC(CCC(=O)O)C(=O)O)cc1` (stereo unspecified) was “inactive”.
Same read-out and setting: the value for `CC[C@H]1OC(=O)[C@H](C)[C@@H](O[C@H]2C[C@@](C)(OC)[C@@H](O)[C@H](C)O2)[C@H](C)[C@@H](O[C@@H]2O[C@H](C)C[C@H](N(C)C)[C@H]2O)[C@](C)(O)C[C@@H](C)[C@@H]2N[C@@H](COCCOC)O[C@@H]([C@H]2C)[C@]1(C)O` was “inactive”.
As to `COc1cc(NCCCC(C)N)c2ncccc2c1` (stereo unspecified), the Potency result is “inactive”.
On the same count and under the same terms, the value for `O=C(NCCNCC(O)COc1ccc(O)cc1)N1CCOCC1` (stereo unspecified) was “inactive”; that for `CO[C@H]1C[C@@H]2CC[C@@H](C)[C@@](O)(O2)C(=O)C(=O)N2CCCC[C@H]2C(=O)O[C@H]([C@H](C)C[C@@H]2CC[C@@H](OCCO)[C@H](OC)C2)CC(=O)[C@H](C)/C=C(\C)[C@@H](O)[C@@H](OC)C(=O)[C@H](C)C[C@H](C)/C=C/C=C/C=C/1C` was “inactive”.
Still for that read-out and setting: the value for `CC1CC(OC(=O)C(O)c2ccccc2)CC(C)(C)C1` (stereo unspecified) was “inactive”; that for `Cc1cccc(C)c1NC(=O)NC1=CCCN1C` was “inactive”.
As to `C[C@]12C=CC(=O)N[C@@H]1CC[C@@H]1[C@@H]2CC[C@]2(C)[C@@H](C(=O)Nc3cc(C(F)(F)F)ccc3C(F)(F)F)CC[C@@H]12`, the Potency entry was “inactive”.
With `O=c1oc2cc(O)ccc2s1`, the Potency entry is “inactive”.
On the same count and under the same terms, the value for `Cc1ccc(C2(O)CCN(CCCC(=O)c3ccc(F)cc3)CC2)cc1` was “inactive”; that for `Cc1cc(C)c(NC(=O)C[C@H](CC(=O)O)c2cccc3ccccc23)c(C(=O)N2CCC3(CCCC3)CC2)c1` was “inactive”.
